This note sets out measurements from PubChem BioAssay.

Calls of active or inactive are those of the source. Unless noted, the rule behind the calls is not given here.

A short description of assay [1]: resazurin metabolic signal in HepG2 cells – cell-based, resazurin fluorescence, 24 h, PK04 Diversity Set, profiling panel (AID 1172). Note: test concentration not given here. Particulars: HepG2 viability, higher = more signal.
Assay [2] in a line: budding yeast growth changes without added modifier – OD600, strain BY4716, 24 h, basal condition, primary screen (AID 1173). To be noted: S. cerevisiae BY4716 growth, OD600, 24 h; higher = more signal, called active from +8 up or from −8 down.
The nature of assay [3]: viability profiling in MM1S myeloma cells – cell-based, resazurin fluorescence, basal, 24 h, PK04 Diversity Set, profiling panel (AID 1174).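 Note: MM1S multiple myeloma cell line; test concentration not given here.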 Particulars: higher = more signal, called active from +8 up or from −8 down. (In general: The colour change of resazurin is a common sign of viable cells or microbes.)
Assay [4] deals with Dihydroorotate dehydrogenase (quinone), mitochondrial (Plasmodium falciparum (isolate 3D7)) (UniProt Q08210). Nature of the assay: inhibition of P. falciparum DHODH – biochemical, C-terminal His tag, absorbance 600 nm, primary screen (AID 1175).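 Note: recombinant parasite enzyme with a five histidine tag at its C terminus; test concentration not given here.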 Particulars: PfDHODH enzyme, DCIP absorbance 600 nm; higher = more signal, called active from +8 up or from −8 down.
Sequence of Dihydroorotate dehydrogenase (quinone), mitochondrial (Plasmodium falciparum (isolate 3D7)) (Q08210 whole entry, looked up): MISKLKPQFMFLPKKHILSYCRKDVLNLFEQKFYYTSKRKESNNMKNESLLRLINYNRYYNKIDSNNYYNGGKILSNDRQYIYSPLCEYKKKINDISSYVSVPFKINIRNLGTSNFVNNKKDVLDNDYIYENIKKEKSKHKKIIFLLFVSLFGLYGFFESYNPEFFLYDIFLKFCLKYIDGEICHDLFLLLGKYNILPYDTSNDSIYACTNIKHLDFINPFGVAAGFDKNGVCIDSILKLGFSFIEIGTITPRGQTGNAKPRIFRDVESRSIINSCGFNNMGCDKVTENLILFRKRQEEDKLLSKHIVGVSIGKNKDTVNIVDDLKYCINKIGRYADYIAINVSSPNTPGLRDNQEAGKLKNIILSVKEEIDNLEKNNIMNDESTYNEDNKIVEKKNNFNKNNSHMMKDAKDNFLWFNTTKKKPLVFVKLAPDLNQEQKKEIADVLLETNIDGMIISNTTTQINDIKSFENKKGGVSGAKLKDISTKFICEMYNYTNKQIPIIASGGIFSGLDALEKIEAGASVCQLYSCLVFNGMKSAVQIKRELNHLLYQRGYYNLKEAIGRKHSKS
A short description of assay [5]: inhibition of PAO1 biofilm formation – strain PAO1, LB-PBS medium, absorbance 600 nm, primary screen (AID 1176). Note: test concentration not given here. Particulars: P. aeruginosa PAO1 growth/biofilm, A600, 12 h; higher = more signal.
A short description of assay [6]: growth modulation of vineyard yeast isolate – strain RM11-1a, OD600, basal, 24 h, primary screen (AID 1177).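 Note: cultures grown under basal conditions with no added stressor; test concentration not given here.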 Particulars: S. cerevisiae RM11-1a growth, OD600, 24 h; higher = more signal, called active from +8 up or from −8 down.
The nature of assay [7]: growth of efflux-deficient E. coli DRC39 – strain DRC39, OD650, 24 h, E. coli filamentation inducers, primary screen (AID 1178).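 Note: growth measured as culture turbidity by optical density at 650 nm; test concentration not given here.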 To be noted: E. coli DRC39 acrAB, higher = more signal, called active from +8 up or from −8 down.
A short description of assay [8]: growth of efflux-deficient E. coli DRC39 – strain DRC39, OD650, 48 h, E. coli filamentation inducers, primary screen (AID 1179).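 Note: screen aims at cell division blockers that make cells filament.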 To be noted: E. coli DRC39 delta-acrAB growth, higher = more signal, called active from +8 up or from −8 down.
Assay [9] is described as follows: viability profiling in RPMI8226 myeloma cells – cell-based, resazurin fluorescence, basal, 24 h, PK04 Diversity Set, profiling panel (AID 1180).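 Note: RPMI8826 multiple myeloma cell line at 5000 cells per well; test concentration not given here.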 Particulars: higher = more signal.
Assay [10] has as its target E3 ubiquitin-protein ligase XIAP (Homo sapiens) (UniProt P98170). Nature of the assay: small molecules binding XIAP protein – biophysical, small-molecule microarray, fluorescence 635 nm, primary screen (AID 1181).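 Note: score merges 667 nm emission and signal to noise over triplicate slides.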 To be noted: higher = more signal.

Sequence of E3 ubiquitin-protein ligase XIAP (Homo sapiens) (P98170 whole entry, looked up): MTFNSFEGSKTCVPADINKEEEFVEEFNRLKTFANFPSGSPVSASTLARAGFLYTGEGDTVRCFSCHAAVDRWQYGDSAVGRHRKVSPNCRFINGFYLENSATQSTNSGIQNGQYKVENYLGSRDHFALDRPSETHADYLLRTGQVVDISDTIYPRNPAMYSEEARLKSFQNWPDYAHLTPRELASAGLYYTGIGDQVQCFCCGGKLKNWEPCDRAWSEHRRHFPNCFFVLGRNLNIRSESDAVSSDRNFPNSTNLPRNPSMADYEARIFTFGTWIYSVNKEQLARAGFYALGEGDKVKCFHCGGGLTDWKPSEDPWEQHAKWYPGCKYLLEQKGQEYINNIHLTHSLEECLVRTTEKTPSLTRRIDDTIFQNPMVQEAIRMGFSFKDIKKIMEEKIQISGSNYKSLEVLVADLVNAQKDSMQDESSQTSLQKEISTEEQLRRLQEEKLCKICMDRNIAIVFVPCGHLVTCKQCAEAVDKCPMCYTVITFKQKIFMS

`CCOC(=O)[C@H](Cc1ccccc1)NC(=O)CCC1CC(OC(=O)NCc2ccc3c(c2)OCO3)CC2(CCCC(COC(=O)NCc3ccccc3)O2)O1` (stereo not given in full): the z-score in assay [1] was 0.966; in assay [2], -0.0513 (inactive); in assay [3] it was 0.637 (inactive); in [5], 0.0858 (inactive); in assay [6], 0.864 (inactive); in assay [7], 0.703 (inactive). Further, the z-score is 1.22 (inactive) in assay [8] and 0.676 in assay [9]. Moreover, the values for the composite z-score in assay [4] and in [10] were 0.208 (inactive) and -0.0089, respectively.
As for `CO[C@H]1COC(=O)[C@H](C)NC(=O)[C@@H](C)COC(=O)CC=C[C@@H]1C`, the z-score is -0.279 in assay [1]; -0.518 (inactive) in assay [2]; 0.0346 (inactive) in assay [3]; -0.443 (inactive) in assay [5]; -0.477 (inactive) in assay [6]; 0.327 (inactive) in assay [7]. Also, the values for the z-score in [8] and in assay [9] were 1.3 (inactive) and 0.0991, respectively. Further, the figures for the composite z-score in assay [4] and in assay [10] were -0.0114 (inactive) and 0.0593, respectively.
`CO[C@H]1COC(=O)CC=C[C@H](C)[C@@H](NS(=O)(=O)c2ccc(C)cc2)COC(=O)CC=C[C@@H]1C`: the z-score was 0.55 in assay [1]; -1.66 (inactive) in assay [2]; -0.31 (inactive) in assay [3]; -0.573 (inactive) in assay [5]; -4.14 (inactive) in [6]; -0.721 (inactive) in [7]. The z-score in assay [8] was -1.03 (inactive); in assay [9] it was -0.203. Moreover, the composite z-score was -2.98 (inactive) in assay [4] and -0.255 in [10].
For `CC(C)CON=C1C[C@@H](O)[C@@H](O)[C@@H]2[C@@H]3C(=O)N([C@@H](C)c4ccccc4)C(=O)[C@@H]3CC[C@H]12`, the z-score is 0.0096 in assay [1]; -1.45 (inactive) in assay [2]; -0.0393 (inactive) in [3]; 0.07 (inactive) in [5]; 0.351 (inactive) in assay [6]; 0.595 (inactive) in [7]. Besides, the z-score is 0.675 (inactive) in assay [8] and 0.333 in assay [9]. Moreover, the composite z-score in [4] was -0.0804 (inactive); in assay [10], -0.166.
As for `CC(=O)OC[C@H]1O[C@H](CCON=C(C)CCC(=O)OC[C@H]2O[C@H](C#Cc3ccccc3)C=C[C@@H]2Oc2ccc(C)cc2)C=C[C@@H]1OC(C)=O`, the z-score in assay [1] is -0.508; in assay [2] it was 0.511 (inactive); in assay [3], -0.795 (inactive); in assay [5] it was 0.405 (inactive); in [6], 0.661 (inactive); in assay [7], 0.674 (inactive). Besides, the z-score in assay [8] was 0.59 (inactive); in [9] it was -0.31. For the same molecule, the composite z-score in assay [4] is -0.84 (inactive); in [10], -0.241.
Take `COC(=O)[C@H](C)NC(=O)CCC1CC(OC(=O)NCc2cccc3ccccc23)CC2(CCCC(COC(=O)NCC3CCCCC3)O2)O1` (stereo not given in full): the z-score in assay [1] is 1.14; in [2], -0.201 (inactive); in assay [3], 0.486 (inactive); in assay [5], -0.127 (inactive); in [6], 0.617 (inactive); in assay [7], 0.0476 (inactive). Further, the values for the z-score in assay [8] and in [9] were -0.399 (inactive) and 1.23, respectively. Further, the values for the composite z-score in [4] and in assay [10] were -0.533 (inactive) and -0.02, respectively.
On to `COCCOC(=O)N1C(=O)[C@@]2(c3cc(C#CC4(O)CCCCCC4)ccc31)[C@H](c1ccc(OCCO)cc1)N1[C@H](c3ccccc3)[C@H](c3ccccc3)OC(=O)[C@H]1[C@@H]2C(=O)NC[C@H](O)c1ccccc1`, for which the z-score in [1] was -0.259; in assay [2] it was 0.685 (inactive); in assay [3] it was -0.596 (inactive); in [5], 1.91 (inactive); in assay [6] it was 2.62 (inactive); in assay [7], 0.393 (inactive). Also, the z-score is 0.0869 (inactive) in [8] and 0.406 in [9]. Also, the composite z-score in [4] was 1.74 (inactive); in [10], -0.16.
Take `CCCNC(=O)OC[C@H]1O[C@H](CCON=C[C@@H](OC)[C@H](C)C=CCC(=O)OC)C=C[C@@H]1Oc1ccc(OC)cc1`: the z-score was 0.173 in [1]; 0.746 (inactive) in assay [2]; 0.345 (inactive) in [3]; -0.537 (inactive) in assay [5]; 0.198 (inactive) in assay [6]; 0.356 (inactive) in [7]. The values for the z-score in assay [8] and in [9] were 0.138 (inactive) and 1.95, respectively. Further, the results for the composite z-score in assay [4] and in assay [10] were 0.329 (inactive) and -0.0361, respectively.
As for `COC(=O)[C@@H]1CC[C@H](C)[C@@H](c2ccc(C)cc2)N1C(=O)c1ccc(C=NOC(C)CN2CCCCc3nc(C)c(C)cc32)cc1` (stereo not given in full), the z-score in assay [1] was 1.03; in assay [2], -0.104 (inactive); in assay [3] it was -0.725 (inactive); in assay [5] it was 0.642 (inactive); in assay [6], 0.984 (inactive); in assay [7], 0.419 (inactive). The z-score is -0.27 (inactive) in assay [8] and -0.0629 in assay [9]. In addition, the results for the composite z-score in assay [4] and in assay [10] were 0.613 (inactive) and 0.147, respectively.
On to `C=C(/C(=C/C[C@H](OC(=O)c1ccncc1)c1ccc(OCCO)cc1)c1cnc2ccccc2c1)C(C)C`, for which the z-score in assay [1] was 0.145; in [2], -0.753 (inactive); in assay [3], -0.777 (inactive); in assay [5], 0.85 (inactive); in [6], 0.0942 (inactive); in assay [7], -1.05 (inactive). Also, the z-score in [8] is -1.02 (inactive); in assay [9] it was 0.0076. Moreover, the composite z-score is -2.73 (inactive) in [4] and 0.13 in assay [10].
For `CCOC(=O)C1=CCC(c2cc3ccccc3[nH]2)NC1` (stereo not given), the z-score is -0.309 in [1]; -3.2 (inactive) in assay [2]; -0.79 (inactive) in [3]; 0.0083 (inactive) in [5]; -0.194 (inactive) in assay [6]; -0.303 (inactive) in assay [7]. Also, the z-score is -0.391 (inactive) in [8] and -0.613 in assay [9]. The composite z-score in assay [4] is -0.0148 (inactive); in assay [10] it was 0.0418.
